“And” between values parts separate entries of the source, which are not always exact repeats. Identical values can stand only once. About 1,900 (0.59%) of roughly 320,000 compounds were called active. Rule as the data show it: active = inhibition mostly above about 10% (no sharp cut-off); inactive = mostly below about 6.7%. Many of the other results were omitted from the sample, so actives are more common in it than they were. A structure can be active in one record and inactive in another.
These compounds were tested against Protein LANA1 (Human herpesvirus 8 type P (isolate GK18)) (UniProt Q9QR71) (assay: blockers of LANA interaction with H2A/H2B – biochemical, FP readout, HTS, primary screen (AID 2629)). Conditions: cell-free LANA-H2A/H2B peptide, fluorescence polarization, stronger effect = higher value, concentration not given here.
Chain of Protein LANA1 (Human herpesvirus 8 type P (isolate GK18)) (Q9QR71 whole entry, looked up): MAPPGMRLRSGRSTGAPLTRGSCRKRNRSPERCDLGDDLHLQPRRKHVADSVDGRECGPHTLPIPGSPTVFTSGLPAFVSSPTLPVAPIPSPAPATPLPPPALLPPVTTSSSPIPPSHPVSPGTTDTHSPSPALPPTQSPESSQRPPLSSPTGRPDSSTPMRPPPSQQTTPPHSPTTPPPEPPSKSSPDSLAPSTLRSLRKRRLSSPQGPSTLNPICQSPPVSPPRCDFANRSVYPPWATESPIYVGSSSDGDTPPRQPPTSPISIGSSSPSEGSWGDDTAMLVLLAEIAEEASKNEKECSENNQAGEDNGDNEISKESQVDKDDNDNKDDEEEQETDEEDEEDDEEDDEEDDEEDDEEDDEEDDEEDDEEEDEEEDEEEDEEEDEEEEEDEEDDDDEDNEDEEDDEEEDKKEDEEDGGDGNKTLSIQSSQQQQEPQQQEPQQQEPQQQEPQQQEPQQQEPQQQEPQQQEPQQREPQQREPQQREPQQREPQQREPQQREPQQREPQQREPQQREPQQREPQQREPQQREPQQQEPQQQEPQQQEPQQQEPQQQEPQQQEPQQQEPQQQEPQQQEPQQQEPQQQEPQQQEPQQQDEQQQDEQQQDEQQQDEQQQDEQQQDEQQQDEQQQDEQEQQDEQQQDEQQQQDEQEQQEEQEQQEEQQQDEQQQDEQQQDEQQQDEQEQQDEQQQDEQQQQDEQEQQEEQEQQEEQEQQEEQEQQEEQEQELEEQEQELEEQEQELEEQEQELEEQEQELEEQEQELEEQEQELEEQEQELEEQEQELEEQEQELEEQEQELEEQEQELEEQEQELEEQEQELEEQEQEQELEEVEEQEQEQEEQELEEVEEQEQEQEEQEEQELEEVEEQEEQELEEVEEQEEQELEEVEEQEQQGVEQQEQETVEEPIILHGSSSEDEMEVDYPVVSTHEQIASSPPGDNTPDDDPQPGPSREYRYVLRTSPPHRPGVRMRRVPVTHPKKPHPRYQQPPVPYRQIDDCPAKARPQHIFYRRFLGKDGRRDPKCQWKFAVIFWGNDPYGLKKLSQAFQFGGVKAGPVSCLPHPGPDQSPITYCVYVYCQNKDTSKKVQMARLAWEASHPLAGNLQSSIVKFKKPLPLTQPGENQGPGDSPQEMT
`CC(=O)Nc1ccc(Nc2cc(C)nc(Nc3ccc(NC(C)=O)cc3)n2)cc1` was tested, and the inhibition was -0.44% (inactive). With `Cc1ccc(NC(=O)C(C)Sc2nnc(C3CC3)n2C2CC2)cc1S(=O)(=O)N1CCOCC1` (stereo unspecified) the inhibition was -1.97% (inactive). `Cc1ccc2c(c1)C(c1ccccc1)N(C(=O)c1ccc(F)cc1)CC(=O)N2` (stereo unspecified) was tested, and the inhibition was -6.68% (inactive). With `CC(C)C1N=C2c3ccccc3N=C(SCC(=O)c3ccc(O)c(O)c3)N2C1=O` (stereo unspecified) the inhibition was 13.1% (active). For `CSc1ccc(Cl)c(C(=O)OCC(=O)N2CCNC2=O)c1`, the inhibition was 2.35% (inactive). `CCNC(=O)c1cccc(NC(=O)C2CC(=O)N(CCc3ccccc3)C2)c1` (stereo unspecified) was tested, and the inhibition was 75.8% (active). In the case of `CC1Cc2cc(/C(O)=C3\C(=O)C(=O)N(Cc4cccnc4)C3c3ccccc3F)ccc2O1` (stereo unspecified), the inhibition is reported as 12.2% (active). `Cc1nc(SC(C)C)[nH]c(=O)c1Cc1ccccc1` was tested, and the inhibition was 1.02% (inactive). With `COc1cccc(NC(=O)C/C(C)=N/NC(=O)C2CCCCC2)c1` the inhibition was 3.19% (inactive). In the case of `Cn1c(CCc2ccccc2)nnc1SCC(N)=O`, the inhibition is reported as -7.18% (inactive). With `Cc1noc(C)c1NC(=O)Nc1cccc2c1O[C@H](CN(C)S(=O)(=O)c1c(C)noc1C)[C@@H](C)CN([C@H](C)CO)C2=O` the inhibition was -5.54% (inactive). For `Cc1cccc(NS(=O)(=O)c2ccc(C)c(C(=O)NCC(c3ccccc3)N(C)C)c2)c1` (stereo unspecified), the inhibition was 70.5% (active). `CC1=NN(C(=O)c2ccccc2Br)C(O)(c2cccnc2)C1` (stereo unspecified) was tested, and the inhibition was -0.482% (inactive). In the case of `CCN(CC)CCOc1ccc2c(c1)C(=NNC(=O)c1ccccn1)c1cc(OCCN(CC)CC)ccc1-2`, the inhibition is reported as -1.56% (inactive). With `CCc1ccc(OCC(=O)NCC(c2ccc(Cl)cc2)N2CCCCC2)cc1` (stereo unspecified) the inhibition was -1.04% (inactive). With `Cc1ccnc(NC(=O)c2ccc(Cl)c([N+](=O)[O-])c2)c1` the inhibition was 21.7% (active). In the case of `CC(=O)c1ccc(S(=O)(=O)NC2CC(=O)N(c3ccc4c(c3)OCCO4)C2)cc1` (stereo unspecified), the inhibition is reported as -5.02% (inactive). With `O=C(CN1CCN(c2ccccc2O)CC1)NC(=O)NCc1ccccc1` the inhibition was 2.65% (inactive). In the case of `Cn1c(SCC(=O)OC2CCCCC2)nnc1-c1ccc(S(=O)(=O)N2CCCC2)cc1`, the inhibition is reported as 5.59% (inactive). In the case of `CSCCC(NS(=O)(=O)c1ccc(C)cc1)C(=O)NCCc1c[nH]c2ccccc12` (stereo unspecified), the inhibition is reported as -5.03% (inactive). `Cn1c(=O)c(=O)n(C)c2cc(S(=O)(=O)NCCN3CCN(c4ccccc4F)CC3)ccc21` was tested, and the inhibition was 2.45% (inactive). For `Cc1onc(-c2ccccc2Cl)c1C(=O)N(Cc1ccc(N(C)C)cc1)C(C)C`, the inhibition was 12.7% (active). For `CCCCSCCCNC(=O)C1CCC(CNS(=O)(=O)c2ccc(NC(C)=O)cc2)CC1` (stereo unspecified), the inhibition was -3.44% (inactive). `CSc1nnc(-c2ccc(C(F)(F)F)cn2)o1` was tested, and the inhibition was 12.3% (active). `COC(=O)C(C)n1cnc2c(nnn2-c2ccc(F)cc2)c1=O` (stereo unspecified) was tested, and the inhibition was -1.75% (inactive). In the case of `O=C(NCCCN1CCOCC1)c1ccc2c(c1)N(Cc1cccc(F)c1)C(=O)c1ccccc1S2`, the inhibition is reported as -7.56% (inactive). With `CC(C)(C)C(=O)c1cnc(Nc2ccccc2)s1` the inhibition was 54.4% (active). With `CCOC(=O)N1CCN(CCC(=O)Nc2cc(OC)ccc2OC)CC1` the inhibition was -0.496% (inactive). With `Cc1c(C(=O)NCCN(C)C)oc2ccc(S(=O)(=O)N3CCCC3)cc12` the inhibition was 0.441% (inactive). For `Cn1c(=O)c2c(nc(NCCNC(=O)c3ccco3)n2Cc2ccccc2F)n(C)c1=O`, the inhibition was 0.914% (inactive). In the case of `CC(=O)NC12CC3CC(C1)CC(C(=O)N1CCN(C(=O)c4ccco4)CC1)(C3)C2`, the inhibition is reported as -0.808% (inactive). `O=C(COC(=O)c1n[nH]c2ccccc12)Nc1ccccc1Br` was tested, and the inhibition was -3.41% (inactive). `NC(=O)C[n+]1cccc(C(N)=O)c1` was tested, and the inhibition was -3.37% (inactive). With `O=S(=O)(Nc1cc(S(=O)(=O)N2CCOCC2)ccc1N1CCCC1)c1cccs1` the inhibition was -1.3% (inactive). `CN(C)C(=O)Cn1c(=O)n(S(=O)(=O)c2ccccc2)c2ccccc21` was tested, and the inhibition was 14% (active). With `O=C(CN1CCN(c2ncccn2)CC1)Nc1ccccc1C(F)(F)F` the inhibition was 0.982% (inactive). For `Cc1nnc(-c2ccc(Oc3ccc(C)c(C)c3)c([N+](=O)[O-])c2)o1`, the inhibition was 0.884% (inactive). With `O=c1[nH]n2c(=O)c3c([nH]c2c1N=Nc1ccccc1)CCC3` the inhibition was -4.38% (inactive). `O=C(CSC1=Nc2ccccc2C2=NC(CC(=O)NCc3ccco3)C(=O)N12)NCc1ccco1` (stereo unspecified) was tested, and the inhibition was -2.02% (inactive). In the case of `CCOc1ccc(CCNC(=O)COC(=O)C2CCN(c3ccc(C(F)(F)F)cn3)CC2)cc1OCC`, the inhibition is reported as 2.54% (inactive). With `Cc1nnc(SCc2ccc(C(=O)c3ccc(Cl)cc3)o2)n1-c1ccccc1` the inhibition was -1.68% (inactive). For `CN(CCOc1ccc(CC2SC(=O)NC2=O)cc1)c1ccccn1` (stereo unspecified), the inhibition was 11.3% (active) and 1.08% (inactive). With `CC(C)C(=O)Nc1ccc2c3c(cccc13)CC2` the inhibition was 22.9% (active). For `Cc1noc(C)c1S(=O)(=O)N(C)C[C@H]1Oc2ccc(NC(=O)C3CC3)cc2C(=O)N([C@H](C)CO)C[C@@H]1C`, the inhibition was 3.05% (inactive). With `Nc1ncc(CN2CCCC(C(=O)Nc3ccc(-c4ccco4)cc3)C2)cn1` (stereo unspecified) the inhibition was 3.49% (inactive). For `CCN1C(=O)C(CC(=O)Nc2cc(C)ccc2C)SC1=Nc1ccc(S(N)(=O)=O)cc1` (stereo unspecified), the inhibition was -5.5% (inactive). For `COc1ccc(NC(=O)CSc2nc(N)c(-c3ccccc3)c(=O)[nH]2)cc1`, the inhibition was 12.1% (active). In the case of `O=C(NC1CCCCC1)C1CC(=O)N(CCc2ccccc2)C1` (stereo unspecified), the inhibition is reported as -0.144% (inactive). For `COCCCNC(=O)C1CC(=O)N(CCc2ccccc2)C1` (stereo unspecified), the inhibition was 0.409% (inactive). `COc1ccc([C@H]2[C@H](C(C)=O)N3N=Cc4ccccc4C3C23C(=O)OC(C)(C)OC3=O)cc1` (stereo partly specified) was tested, and the inhibition was 0.0257% (inactive). With `COc1cc(N2C(=O)c3ccccc3C2=O)c(Cl)cc1C(=O)OCC(=O)N1CCOCC1` the inhibition was 2.7% (inactive). In the case of `CCOCCCn1c(SCC(=O)Nc2cc(OC)ccc2OC)nc2ccccc2c1=O`, the inhibition is reported as 3.49% (inactive). `Cc1cc(Nc2ccc(Br)cc2)nc2ccccc12` was tested, and the inhibition was -0.269% (inactive). `Cc1noc(C)c1COc1ccccc1C(=O)N(C)CC(=O)Nc1cccc(F)c1` was tested, and the inhibition was 0.0499% (inactive). In the case of `O=S(=O)(NC1CCCCC1N1CCC(O)CC1)c1ccc(Cl)cc1` (stereo unspecified), the inhibition is reported as -2.17% (inactive). `Cc1cc(Nc2cc(N3CCN(C)CC3)nc(Sc3ccc(NC(=O)C4CC4)cc3)n2)n[nH]1` was tested, and the inhibition was 1.71% (inactive). In the case of `O=C(OCc1ccccc1F)c1ccc2c(c1)OCCO2`, the inhibition is reported as -6.13% (inactive). For `CCCCCCCCCCOC(=O)Cn1c(COc2ccc(C)cc2)[n+](C)c2ccccc21`, the inhibition was 15.8% (active). `CC1CCCN(S(=O)(=O)c2ccc(-c3ccc(=O)[nH]n3)o2)C1` (stereo unspecified) was tested, and the inhibition was 5.98% (inactive). For `CN(CC(=O)Nc1c(Cl)cccc1Cl)C(=O)CNC(=O)C1CCCCC1`, the inhibition was -5.68% (inactive). In the case of `COC(=O)c1ccc(CSc2nncn2C)cc1`, the inhibition is reported as 5.16% (inactive).

From PubChem BioAssay AID2629 (Broad Institute, 2010)
